# Tests used:
# Test in all cases: DAPPL (digital affinity profiling via proximity ligation, sequencing); 10 mM Tris-HCl pH 7.5, 50 mM NaCl, 1 mM DTT, 4% glycerol, room temperature, 30 min; GST-TFs on glutathione beads, 16-mer random dsDNA library, 0.1% formaldehyde crosslink after washing; high values mean tight binding
# Details in all cases: protein: recombinant; tags: N-terminal GST; dsDNA, one strand shown
# FLI1 = target: T1, FLI1 (Homo sapiens, UniProt Q01543 1-452)
# T1 sequence: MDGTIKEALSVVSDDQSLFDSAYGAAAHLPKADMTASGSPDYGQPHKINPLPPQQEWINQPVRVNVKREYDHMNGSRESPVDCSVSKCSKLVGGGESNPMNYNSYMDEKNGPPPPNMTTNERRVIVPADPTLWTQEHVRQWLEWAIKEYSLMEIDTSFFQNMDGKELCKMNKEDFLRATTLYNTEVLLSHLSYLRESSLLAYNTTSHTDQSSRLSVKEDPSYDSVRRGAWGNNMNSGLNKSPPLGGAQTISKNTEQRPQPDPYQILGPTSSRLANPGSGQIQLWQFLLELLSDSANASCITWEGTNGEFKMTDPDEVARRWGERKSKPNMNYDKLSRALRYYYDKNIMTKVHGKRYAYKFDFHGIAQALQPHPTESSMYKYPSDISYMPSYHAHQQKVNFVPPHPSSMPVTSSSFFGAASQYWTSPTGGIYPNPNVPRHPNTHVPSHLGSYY
# In short: (§1)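 Each value of binding signal is a hexamer's read frequency for a factor divided by the same hexamer's frequency in the tag-only sample. Barcoded, bead-captured GST fusions of human transcription factors made in yeast were pooled with that sample and incubated with 200 nmole of a random double-stranded 16-mer DNA library in Tris/NaCl/DTT/glycerol buffer at room temperature for 30 min. Washing, 0.1% formaldehyde crosslinking, proximity ligation, PCR and Illumina NextSeq500 sequencing followed.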
# ELK1 = target: T2, ELK1 (Homo sapiens, UniProt P19419 1-428)
# T2 sequence: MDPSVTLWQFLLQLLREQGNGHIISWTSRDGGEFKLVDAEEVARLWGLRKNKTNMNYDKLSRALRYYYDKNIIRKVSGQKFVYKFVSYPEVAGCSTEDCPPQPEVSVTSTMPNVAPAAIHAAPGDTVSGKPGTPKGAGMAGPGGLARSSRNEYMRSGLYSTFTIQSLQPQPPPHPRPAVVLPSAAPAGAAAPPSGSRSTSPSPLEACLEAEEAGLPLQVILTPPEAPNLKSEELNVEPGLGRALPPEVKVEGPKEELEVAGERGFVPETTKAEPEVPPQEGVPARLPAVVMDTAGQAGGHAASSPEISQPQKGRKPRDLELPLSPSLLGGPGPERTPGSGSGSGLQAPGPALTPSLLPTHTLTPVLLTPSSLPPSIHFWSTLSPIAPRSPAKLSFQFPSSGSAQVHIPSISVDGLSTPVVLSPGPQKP
# In short: as §1
# GABPA = target: T3, GABPA (Homo sapiens, UniProt Q06546 1-454)
# T3 sequence: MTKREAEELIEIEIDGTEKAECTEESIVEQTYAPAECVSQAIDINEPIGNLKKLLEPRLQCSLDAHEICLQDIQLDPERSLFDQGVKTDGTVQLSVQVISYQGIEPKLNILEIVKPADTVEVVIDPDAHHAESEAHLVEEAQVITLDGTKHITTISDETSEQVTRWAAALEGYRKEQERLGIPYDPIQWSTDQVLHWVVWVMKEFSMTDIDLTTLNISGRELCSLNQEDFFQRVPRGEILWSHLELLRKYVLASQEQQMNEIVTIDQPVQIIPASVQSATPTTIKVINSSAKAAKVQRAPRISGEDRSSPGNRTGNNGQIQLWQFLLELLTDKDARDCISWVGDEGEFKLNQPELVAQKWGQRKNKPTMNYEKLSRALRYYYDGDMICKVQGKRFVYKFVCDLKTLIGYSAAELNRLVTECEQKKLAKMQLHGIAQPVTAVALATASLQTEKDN
# In short: as §1
# ERG = target: T4, ERG (Homo sapiens, UniProt P11308 1-479)
# T4 sequence: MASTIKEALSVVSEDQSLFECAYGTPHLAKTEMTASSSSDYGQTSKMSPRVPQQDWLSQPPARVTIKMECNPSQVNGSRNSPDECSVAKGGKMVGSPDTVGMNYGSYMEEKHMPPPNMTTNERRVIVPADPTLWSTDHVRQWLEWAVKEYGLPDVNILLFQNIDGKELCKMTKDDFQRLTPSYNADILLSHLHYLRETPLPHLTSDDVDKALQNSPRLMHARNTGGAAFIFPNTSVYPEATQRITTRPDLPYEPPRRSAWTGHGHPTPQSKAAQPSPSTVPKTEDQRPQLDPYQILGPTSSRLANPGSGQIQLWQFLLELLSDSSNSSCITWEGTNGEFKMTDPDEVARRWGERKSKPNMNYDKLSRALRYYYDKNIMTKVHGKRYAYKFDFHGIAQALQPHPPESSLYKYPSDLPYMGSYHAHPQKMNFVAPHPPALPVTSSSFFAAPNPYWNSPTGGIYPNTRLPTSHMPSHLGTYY
# In short: as §1
# ELF1 = ELF1 (Homo sapiens, UniProt P32519 1-619)
# Sequence of ELF1 (P32519 whole entry): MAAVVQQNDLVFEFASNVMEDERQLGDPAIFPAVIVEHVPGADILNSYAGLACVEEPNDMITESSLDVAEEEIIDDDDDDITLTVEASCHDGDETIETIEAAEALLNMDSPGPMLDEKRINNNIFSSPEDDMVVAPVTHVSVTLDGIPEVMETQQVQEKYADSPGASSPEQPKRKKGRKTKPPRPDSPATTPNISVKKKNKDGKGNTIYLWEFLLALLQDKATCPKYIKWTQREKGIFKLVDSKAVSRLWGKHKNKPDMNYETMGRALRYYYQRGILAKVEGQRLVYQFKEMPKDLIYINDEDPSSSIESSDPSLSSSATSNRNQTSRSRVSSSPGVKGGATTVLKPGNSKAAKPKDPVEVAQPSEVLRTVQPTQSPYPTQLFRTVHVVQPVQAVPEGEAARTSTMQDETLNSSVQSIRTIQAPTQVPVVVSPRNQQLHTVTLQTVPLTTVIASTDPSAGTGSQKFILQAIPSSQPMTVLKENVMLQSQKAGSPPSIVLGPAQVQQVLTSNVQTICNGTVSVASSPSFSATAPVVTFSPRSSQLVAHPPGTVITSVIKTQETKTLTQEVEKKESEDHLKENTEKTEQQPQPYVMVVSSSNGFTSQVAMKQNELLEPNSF
# In short: as §1
# EHF = target: T5, EHF (Homo sapiens, UniProt Q9NZC4 1-300)
# T5 sequence: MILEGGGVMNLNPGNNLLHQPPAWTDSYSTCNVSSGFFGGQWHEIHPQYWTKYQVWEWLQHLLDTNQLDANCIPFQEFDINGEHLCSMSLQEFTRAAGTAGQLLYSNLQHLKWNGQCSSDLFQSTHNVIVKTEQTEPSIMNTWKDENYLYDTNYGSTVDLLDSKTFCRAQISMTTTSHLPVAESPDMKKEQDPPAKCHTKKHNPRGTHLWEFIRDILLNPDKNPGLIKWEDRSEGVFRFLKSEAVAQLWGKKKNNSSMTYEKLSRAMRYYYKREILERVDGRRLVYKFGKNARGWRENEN
# In short: as §1
# SPI1 = SPI1 (Homo sapiens, UniProt P17947 1-270)
# In short: as §1
# SPIB = SPIB (Homo sapiens, UniProt Q01892 1-262)
# Sequence of SPIB (Q01892 whole entry): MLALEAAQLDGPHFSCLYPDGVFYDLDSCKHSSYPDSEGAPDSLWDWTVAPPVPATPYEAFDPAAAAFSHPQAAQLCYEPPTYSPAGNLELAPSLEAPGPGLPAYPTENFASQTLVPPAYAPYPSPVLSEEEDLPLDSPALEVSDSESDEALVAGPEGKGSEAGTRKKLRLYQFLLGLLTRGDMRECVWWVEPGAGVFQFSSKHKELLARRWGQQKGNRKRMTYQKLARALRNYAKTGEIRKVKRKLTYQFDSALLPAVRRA
# In short: as §1
# ELK3 = target: T6, ELK3 (Homo sapiens, UniProt P41970 1-407)
# T6 sequence: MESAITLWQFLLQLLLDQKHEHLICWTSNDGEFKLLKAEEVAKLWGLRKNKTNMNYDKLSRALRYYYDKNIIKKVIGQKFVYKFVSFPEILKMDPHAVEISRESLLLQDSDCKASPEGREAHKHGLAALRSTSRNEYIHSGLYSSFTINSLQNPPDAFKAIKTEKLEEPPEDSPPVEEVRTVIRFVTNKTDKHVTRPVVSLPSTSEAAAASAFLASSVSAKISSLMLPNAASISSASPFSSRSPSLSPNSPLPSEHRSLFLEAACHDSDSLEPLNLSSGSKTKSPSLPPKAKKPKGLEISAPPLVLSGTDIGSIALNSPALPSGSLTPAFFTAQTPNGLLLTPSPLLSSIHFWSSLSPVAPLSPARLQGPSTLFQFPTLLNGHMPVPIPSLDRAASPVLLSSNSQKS
# In short: as §1
Sequence,binding signal (FLI1),binding signal (ELK1),binding signal (GABPA),binding signal (ERG),binding signal (ELF1),binding signal (EHF),binding signal (SPI1),binding signal (SPIB),binding signal (ELK3)
AGAAGC,"1.11 fold enrichment (6-mer frequency, TF over GST control)","1.15 fold enrichment (6-mer frequency, TF over GST control)","1.12 fold enrichment (6-mer frequency, TF over GST control)","1.16 fold enrichment (6-mer frequency, TF over GST control)","1.08 fold enrichment (6-mer frequency, TF over GST control)","1.21 fold enrichment (6-mer frequency, TF over GST control)","1.22 fold enrichment (6-mer frequency, TF over GST control)","1.15 fold enrichment (6-mer frequency, TF over GST control)","1.1 fold enrichment (6-mer frequency, TF over GST control)"
GTTAAT,"1.14 fold enrichment (6-mer frequency, TF over GST control)","1.19 fold enrichment (6-mer frequency, TF over GST control)","1.06 fold enrichment (6-mer frequency, TF over GST control)","1.1 fold enrichment (6-mer frequency, TF over GST control)","1.03 fold enrichment (6-mer frequency, TF over GST control)","1.16 fold enrichment (6-mer frequency, TF over GST control)","1.1 fold enrichment (6-mer frequency, TF over GST control)","1.15 fold enrichment (6-mer frequency, TF over GST control)","1.12 fold enrichment (6-mer frequency, TF over GST control)"
ATGGGC,"1.28 fold enrichment (6-mer frequency, TF over GST control)","1.29 fold enrichment (6-mer frequency, TF over GST control)","1.3 fold enrichment (6-mer frequency, TF over GST control)","1.26 fold enrichment (6-mer frequency, TF over GST control)","1.27 fold enrichment (6-mer frequency, TF over GST control)","1.32 fold enrichment (6-mer frequency, TF over GST control)","1.35 fold enrichment (6-mer frequency, TF over GST control)","1.3 fold enrichment (6-mer frequency, TF over GST control)","1.37 fold enrichment (6-mer frequency, TF over GST control)"
AAATGC,"1.17 fold enrichment (6-mer frequency, TF over GST control)","1.29 fold enrichment (6-mer frequency, TF over GST control)","1.25 fold enrichment (6-mer frequency, TF over GST control)","1.3 fold enrichment (6-mer frequency, TF over GST control)","1.25 fold enrichment (6-mer frequency, TF over GST control)","1.25 fold enrichment (6-mer frequency, TF over GST control)","1.48 fold enrichment (6-mer frequency, TF over GST control)","1.18 fold enrichment (6-mer frequency, TF over GST control)","1.18 fold enrichment (6-mer frequency, TF over GST control)"
ATGGAA,"1.17 fold enrichment (6-mer frequency, TF over GST control)","1.11 fold enrichment (6-mer frequency, TF over GST control)","1.18 fold enrichment (6-mer frequency, TF over GST control)","1.26 fold enrichment (6-mer frequency, TF over GST control)","1.16 fold enrichment (6-mer frequency, TF over GST control)","1.2 fold enrichment (6-mer frequency, TF over GST control)","1.18 fold enrichment (6-mer frequency, TF over GST control)","1.19 fold enrichment (6-mer frequency, TF over GST control)","1.11 fold enrichment (6-mer frequency, TF over GST control)"
GATGTC,"1.25 fold enrichment (6-mer frequency, TF over GST control)","1.37 fold enrichment (6-mer frequency, TF over GST control)","1.24 fold enrichment (6-mer frequency, TF over GST control)","1.41 fold enrichment (6-mer frequency, TF over GST control)","1.22 fold enrichment (6-mer frequency, TF over GST control)","1.31 fold enrichment (6-mer frequency, TF over GST control)","1.23 fold enrichment (6-mer frequency, TF over GST control)","1.37 fold enrichment (6-mer frequency, TF over GST control)","1.19 fold enrichment (6-mer frequency, TF over GST control)"
GAAGTG,"1.46 fold enrichment (6-mer frequency, TF over GST control)","1.7 fold enrichment (6-mer frequency, TF over GST control)","1.49 fold enrichment (6-mer frequency, TF over GST control)","1.87 fold enrichment (6-mer frequency, TF over GST control)","1.52 fold enrichment (6-mer frequency, TF over GST control)","1.71 fold enrichment (6-mer frequency, TF over GST control)","2.8 fold enrichment (6-mer frequency, TF over GST control)","1.61 fold enrichment (6-mer frequency, TF over GST control)","1.75 fold enrichment (6-mer frequency, TF over GST control)"
